This is an account of results in PubChem BioAssay (NCI).

Molecules are shown by their SMILES. This is part of a sample that, as a whole, favours compounds with a hit. Of some 83,000 tested, about 20% had one in any assay.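 The test compound was applied at a single concentration to cells in 96-well plates for 48 hours, and percent growth was recorded.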 Values without a mark were called inactive. Activity calls are given as the source filed them.

The test system of this test is CAKI-1 renal. Kind of test: NCI-60 one-dose screen, 48 h (100 = growth as untreated, 0 = no growth, -100 = all killed). The following applies: 10 µM unless noted. Here is the method: Growth inhibition of the CAKI-1 human tumor cell line is measured as a screen for anti-cancer activity. Cells are grown in 96 well plates and exposed to the test compound for 48 hours. Compounds are tested at a single concentration, which is 10^-5 M for most compounds. The reported endpoint is percent growth (GI% or GIPRCNT), where numbers from 0 - 100% represent growth inhibition, and numbers from -100% - 0 represent cell death. For example, a value of 40 represents 60% growth inhibition. A value of 0 means no net growth occurred over the course of the experiment. A value of -40 indicates 40% of cells at the beginning of the experiment died by the end of the experiment. A value of -100 means all cells are dead at the end of the experiment.
NCI-60 Human Tumor Cell Lines Screen was performed using the standard one-dose NCI protocol, which is described in more detail at https://dtp.cancer.gov/discovery_development/nci-60/default.htm.
Compounds with GIPRCNT values below 10 were considered active. Activity score was based on GIPRCNT using the following formula: […]
Score is 0 for GIPRCNT values of 100 or above, 50 for GIPRCNT values of 0, and 100 for GIPRCNT values of -100.
For `O=C(/C=C/c1cccs1)Nc1ncc(Cc2ccccc2F)s1`, the growth is 23%.
To `NC(N)=NCCCCCNc1noc(Cc2c[nH]c3cc(Br)ccc23)n1` belongs 82.4%; to `CCOc1ccccc1Cn1ccnc1CCc1c(Cl)c(O)cc(O)c1C(=O)OC`, 98.6%; to `COc1ccc2c(c1)N(CCO)C1=C(C(=O)OC1)C2c1cccc(F)c1` (stereo not given), 31.3%.
`O=C(CSc1nnc(-c2cnccn2)n1-c1ccccc1)c1ccc(Cl)cc1`: the growth was 102%.
Next, `COc1ccc2[nH]c(C(=O)N3CCN(C(=O)OCc4ccc5c(Cl)cc(Cl)c(O)c5n4)CC3)cc2c1`: -95.6% (active).
As to `CC(C)=CCCC(C)c1ccc(C)c2c1OCN(CCCCCO)C2` (stereo not given), the growth is 78.1%.
Consider `CC1(C)CC(=O)C2=C(C1)N(c1ccc(OC(F)(F)F)cc1)C(N)=C(C#N)C2c1ccc(Br)cc1F` (stereo not given), for which the growth was 50.3%.
To `C=C1CC[C@@H]2[C@](C)(COC(C)=O)[C@H](OC(C)=O)CC[C@@]2(C)[C@@H]1CC(Nc1ccc(S(=O)(=O)Nc2ncccn2)cc1)C1=CCOC1=O` (stereo not given in full) belongs 50.2%; to `O=C(Nc1nc2ccccc2s1)c1ccc(F)cc1`, 62.9%; to `O=C(C[C@]1(O)C(=O)Nc2ccccc21)c1cccc(C(F)(F)F)c1`, 81.7%.
Turning to `Oc1c(Br)cc(Br)c2ccc(Cn3cc(-c4ccc(C(F)(F)F)cc4)nn3)nc12`, the growth was 13.2%.
To `Nc1ncnc2c1C(c1ccccc1)c1ccc3ccccc3c1O2` (stereo not given) belongs 81.1%.
As to `CC1=NC2=Nn3c(c4cnn(-c5ccccc5)c4n/c3=N\N)NN2C(c2ccccc2)=C1`, the growth is 76.5%.
In the case of `CC(C)(Sc1cc(C(C)(C)C)c(O)c(C(C)(C)C)c1)Sc1cc(C(C)(C)C)c(OC(=O)CCCC(=O)O)c(C(C)(C)C)c1`, the growth was 59%.
To `CN(C)CCNC(=O)c1ccc(-c2nc3ccc4[nH]ncc4c3c3c2C2CCC3C2)cc1` (stereo not given) belongs 15.2%; to `CCOC(=O)n1cc(-c2nonc2-c2cn(C(=O)OCC)c3ccc(Br)cc23)c2ccccc21`, 60.1%; to `CC/C(=C(/c1ccc(Cl)cc1)c1ccc(OCCN2CCCCC2)cc1)c1ccc(OC)cc1`, 72.3%.
`CS(=O)(=O)c1ccc(-c2cnn3ccc(-c4cccc(S(=O)(=O)C5CC5)c4)nc23)cc1`: the growth was 52.2%.
In the case of `CCN1C(=S)N(c2ccccc2)C2NC(=S)N(/N=C/C=C/c3ccccc3OC)C21` (stereo not given), the growth is 27.7%.
For the molecule `CCCCCCCCCc1ccc(OCCOCCOCCOCCOCCOCCOCCOCCOCCO)cc1`, the growth was 13.6%.
Next, `O=c1c2cccc3c(N4CCCC4)ccc(c32)c2nc3ccccc3n12`: 51.3%; `COc1ccc(C(=O)C/C(=C\c2ccc(Cl)cc2)C(=O)NCc2ccccc2)cc1`: 87.4%; `CN(C)CC(C)(C)C(=O)/C=C/c1ccccc1`: -6.22% [25 µM] (active).
Next, `Cc1cc(C)c2c(c1)N(C)c1ncnc(-n3cnc4cc(C)ccc43)c1CC2C` (stereo not given): 32.8%.
In the case of `CCn1cc(C(=O)NNC(=S)Nc2ccc(C)cc2)c(=O)c2ccc(C)nc21`, the growth was 95.4%.
Next, `O=C(N/N=C/c1ccc(Cl)cc1)c1[nH]c2ccc(Cl)cc2c1-c1ccccc1`: 20.9%; `Cc1cc(=O)n(C(=O)Nc2ccccc2Cl)c2cc(O)ccc12`: 92.3%.
Consider `Nc1nc2ccccc2c2c1S(=O)(=O)c1ccc(Cl)cc1C2=O`, for which the growth was 19%.
In the case of `O=C(COc1ccc(-c2nc3cc(Cl)c(Cl)cc3[nH]2)cc1)N=Nc1c(O)[nH]c2ccc(Cl)cc12`, the growth was 76.3%.
Next, `O=[N+]([O-])c1cccc(-c2nc3cc4nc5ccccc5[nH]c4cc3n2)c1`: 104%; `C/C(=N\O)c1ccc(Cl)cc1`: 96.9%.
`COC(=O)c1nc(-c2ccc(C)cc2)oc1S(=O)(=O)c1cccc(OC)c1`: the growth was 69.5%.
To `NC(=O)c1ccc(-c2c3ccccc3cc3c2ccc2ccccc23)cc1` belongs 61.7%; to `Cc1[nH]c(C(=O)Nc2ccccc2OC2CCNCC2)c(Cl)c1Cl`, 1.32% (active).
For `O=C1Nc2ccccc2/C1=C/c1nc2ccccc2c(=O)[nH]1`, the growth is 84.2%.
Next, `O=C(OC(CO)C(=O)NC12CC3CC(CC(C3)C1)C2)c1ccc(Cl)cc1` (stereo not given): 99.4%; `NC(=O)c1cccc(-n2ccc3cc(NC(=O)c4ccc(N5CCOCC5)c(C(F)(F)F)c4)ccc32)n1`: 39.7%; `COc1ccc(-c2nc3c(ncc4ccc(=O)[nH]c43)s2)cc1`: 67.6%.
As to `Nc1n[nH]c2cccc(C#Cc3cccc(C(=O)Nc4cc(C(F)(F)F)cc(C(F)(F)F)c4)c3)c12`, the growth is 96.2%.
